Reference: PubChem BioAssay AID1159580 (chemical genetic matrix, 2015)
In all, about 5,500 compounds went through this assay and about 2,000 (36%) were called active. About 18% were inconclusive and are not listed. No stated cut-off is given here; in the data, active means normalized growth mostly below about 0.91 (no sharp cut-off); inconclusive means no clear call, values can overlap the other calls; inactive means mostly above about 0.92. The list shows a part of the results.

Experiment: chemical genetic growth profiling, strain panel (AID 1159580);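 further: tested at 20 µM; growth read once vehicle control cultures reached saturation at 30 °C; 1 = growth at the plate median or of vehicle wells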
Settings: S. cerevisiae deletion strains, growth OD

Measured: normalized growth

Cc1nn(Cc2nnc(SCc3cccc(C(F)(F)F)c3)o2)c(C)c1Br
active: locus YLR113W, strain HOG1, stronger effect = lower value 0.854
inactive: locus YAR019C, strain CDC15, stronger effect = lower value 0.982 | locus YBL105C, strain PKC1, stronger effect = lower value 0.969 | locus YBR135W, strain CKS1, stronger effect = lower value 0.967 | locus YBR136W, strain MEC1, stronger effect = lower value 0.97 | locus YBR160W, strain CDC28, stronger effect = lower value 0.975 | locus YDL017W, strain CDC7, stronger effect = lower value 0.977 | locus YDL028C, strain MPS1, stronger effect = lower value 0.973 | locus YDL101C, strain DUN1, stronger effect = lower value 0.972 | locus YDL108W, strain KIN28, stronger effect = lower value 0.969 | locus YDL132W, strain cdc53, stronger effect = lower value 0.969 | locus YDL214C, strain PRR2, stronger effect = lower value 0.932 | locus YDR052C, strain DBF4, stronger effect = lower value 0.983 | locus YDR054C, strain cdc34, stronger effect = lower value 0.975 | locus YDR226W, strain ADK1, stronger effect = lower value 0.977 | locus YDR477W, strain SNF1, stronger effect = lower value 0.968 | locus YER123W, strain YCK3, stronger effect = lower value 0.921 | locus YER133W, strain GLC7, stronger effect = lower value 0.967 | locus YFL009W, strain cdc4, stronger effect = lower value 0.973 | locus YFL029C, strain CAK1, stronger effect = lower value 0.979 | locus YFR003C, strain YPI1, stronger effect = lower value 0.971 | locus YFR019W, strain FAB1, stronger effect = lower value 0.952 | locus YFR028C, strain CDC14, stronger effect = lower value 0.963 | locus YGR040W, strain KSS1, stronger effect = lower value 0.957 | locus YGR052W, strain FMP48, stronger effect = lower value 0.965 | locus YGR092W, strain DBF2, stronger effect = lower value 0.987 | locus YHR030C, strain SLT2, stronger effect = lower value 1.03 | locus YHR079C, strain IRE1, stronger effect = lower value 1 | locus YHR082C, strain KSP1, stronger effect = lower value 1 | locus YHR205W, strain SCH9, stronger effect = lower value 0.959 | locus YIL147C, strain SLN1, stronger effect = lower value 0.968 | locus YJL095W, strain BCK1, stronger effect = lower value 0.965 | locus YJL128C, strain PBS2, stronger effect = lower value 0.945 | locus YJL157C, strain FAR1, stronger effect = lower value 0.965 | locus YJR016C, strain ILV3, stronger effect = lower value 0.978 | locus YJR066W, strain TOR1 (second series), stronger effect = lower value 0.969 | locus YJR066W, strain TOR1, stronger effect = lower value 1.03 | locus YKL048C, strain ELM1, stronger effect = lower value 0.974 | locus YKL067W, strain YNK1, stronger effect = lower value 0.944 | locus YKL101W, strain HSL1, stronger effect = lower value 0.905 | locus YKL193C, strain SDS22, stronger effect = lower value 0.971 | locus YKL203C, strain TOR2, stronger effect = lower value 1.01 | locus YLR133W, strain CKI1, stronger effect = lower value 0.935 | locus YLR403W, strain SFP1, stronger effect = lower value 0.949 | locus YML070W, strain DAK1, stronger effect = lower value 0.916 | locus YMR001C, strain CDC5, stronger effect = lower value 0.973 | locus YMR205C, strain PFK2 (second series), stronger effect = lower value 0.946 | locus YMR277W, strain FCP1, stronger effect = lower value 0.974 | locus YNL006W, strain LST8, stronger effect = lower value 0.971 | locus YNL020C, strain ARK1, stronger effect = lower value 0.942 | locus YNL161W, strain CBK1, stronger effect = lower value 0.969 | locus YNL183C, strain NPR1, stronger effect = lower value 0.99 | locus YNL207W, strain RIO2, stronger effect = lower value 0.975 | locus YNL222W, strain SSU72, stronger effect = lower value 0.97 | locus YNL307C, strain MCK1 (second series), stronger effect = lower value 0.956 | locus YOL078W, strain AVO1, stronger effect = lower value 0.967 | locus YOL136C, strain PFK27, stronger effect = lower value 0.881 | locus YOR061W, strain CKA2, stronger effect = lower value 0.952 | locus YOR119C, strain RIO1, stronger effect = lower value 1.02 | locus YOR231W, strain MKK1, stronger effect = lower value 0.91 | locus YOR329C, strain SCD5, stronger effect = lower value 0.978 | locus YPL031C, strain PHO85, stronger effect = lower value 0.961 | locus YPL153C, strain RAD53, stronger effect = lower value 0.972 | locus YPL204W, strain HRR25, stronger effect = lower value 0.932 | locus YPL209C, strain IPL1, stronger effect = lower value 0.982 | locus YPL256C, strain CLN2, stronger effect = lower value 0.965 | locus YPR025C, strain CCL1, stronger effect = lower value 0.974 | locus YPR106W, strain ISR1, stronger effect = lower value 0.975 | locus YPR111W, strain DBF20, stronger effect = lower value 0.947 | strain NNK1, stronger effect = lower value 0.961 | strain TSCII, stronger effect = lower value 0.972
